Data as given in PubChem BioAssay (NCI).
Compounds without any hit were thinned out: in the full panel of roughly 83,000, 20% have a hit.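 Single-concentration screen, 48 h exposure, 96-well plates. Endpoint: percent growth. Below 10 = active.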 Active and inactive are the calls of the source.

These compounds were tested on MDA-MB-468 breast (assay: NCI-60 one-dose screen, 48 h (100 = growth as untreated, 0 = no growth, -100 = all killed)). Conditions: 10 µM unless noted.
In the case of CCc1cc2n(n1)-c1ncc(C(=O)OC)cc1Oc1ccccc1-2, the growth is reported as 95.2% (inactive).
With COc1ccc(SC2c3ccc(C)cc3Oc3nc(N)c(C#N)c(N)c32)cc1 (configuration not stated) the growth was -51% (active).
In the case of Cc1nc(Nc2cn[nH]c2C(=O)Nc2ccc(CN3CCN(C)CC3)cc2)c2ccsc2n1, the growth is reported as 104% (inactive).
For CN1CCN(C)c2cncc(Br)c2C1=O, the growth was 106% (inactive).
For CS(=O)(=O)c1nnc(-c2ccccc2)s1, the growth was -8.46% (active).
With O=C(NCc1ccc(Cn2c(=O)sn(-c3ccc(Cl)cc3)c2=O)cc1)OCc1ccc2c(Cl)cc(Cl)c(O)c2n1 the growth was 45.4% (inactive).
For Cc1cc2c(-c3nc4ccccn4c3NC34CC5CC(CC(C5)C3)C4)c(O)c(O)cc2c(O)c1-c1c(C)cc2c(-c3nc4ccccn4c3NC34CC5CC(CC(C5)C3)C4)c(O)c(O)cc2c1O, the growth was -10.7% (active).
With Cc1nn(-c2ccccc2)c(Oc2ccccn2)c1-c1nc2ccccc2s1 the growth was 80% (inactive).
COc1ccc(-c2nc3c(c(-c4ccc(Cl)cc4)nn3-c3ccccc3)c(-c3ccccc3)c2C#N)cc1 was tested, and the growth was 108% (inactive).
For C=C(C)[C@@H]1CC[C@]2(C(N)=O)CC[C@]3(C)[C@H](CC[C@@H]4[C@@]5(C)C/C(=C/c6cccnc6)[C@H](O)C(C)(C)[C@@H]5CC[C@]43C)[C@@H]12, the growth was 23.6% [100 µM] (inactive).
In the case of COc1cc2ncnc(Nc3ccc(F)c(Cl)c3)c2cc1OCC(=O)N1CCN(c2ccc(F)cc2)CC1, the growth is reported as -7.58% (active).
In the case of Cn1cc(-c2nc(-c3cn(C)c4ncccc34)cs2)c2ccccc21, the growth is reported as -21.1% (active).
For O=C(CN1CCOCC1)Nc1ccc2ncnc(Nc3ccc(Oc4cccc(C(F)(F)F)c4)c(Cl)c3)c2c1, the growth was -7.54% (active).
COc1ccc(C(=O)NC(=O)Nc2cc3c(cc2F)/C(=C/c2[nH]c(C)c(CCC(=O)O)c2C)C(=O)N3)c(F)c1 was tested, and the growth was 50.4% (inactive).
In the case of C=C1C(=O)O[C@H]2[C@H]1CC/C(COC(=O)c1c[nH]c3ccccc13)=C\CC[C@@]1(C)O[C@@H]21, the growth is reported as -68.5% (active).
With COC(=O)c1ccc([N+](=O)[O-])c(C)c1 the growth was 102% (inactive).
With Nc1ccc(-c2cc3c(NCc4ccccc4)ncnc3s2)cc1 the growth was 4.36% (active).
For Nc1nc(Cl)cc(Cl)n1, the growth was 99.4% (inactive).
COc1cc(C)cc2oc3oc(=O)c(-c4nc5ccccc5s4)cc3c(=O)c12 was tested, and the growth was 104% (inactive).
COc1ccc(-c2ccc(-c3ccc(C(=N)N)cn3)s2)cc1Cl was tested, and the growth was -68.5% (active).
COC(=O)[C@]12CC[C@@H](C)[C@H](C)[C@@H]1C1=CC[C@@H]3[C@@]4(C)C[C@@H](O)[C@H](O)[C@@](C)(CO)[C@@H]4[C@H](O)C[C@@]3(C)[C@]1(C)CC2 was tested, and the growth was -53% (active).
In the case of COc1ccc(-c2nc(SCC(=O)Nc3ccc(C(C)=O)cc3)[nH]c(=O)c2C#N)cc1, the growth is reported as 105% (inactive).
CCCCN(CCCC)CCCO was tested, and the growth was 106% (inactive).
In the case of COc1ccc2c(c1)nnc1c3cccnc3[nH]c21, the growth is reported as -92.6% (active).
With N#CSc1c[nH]c2cccc(/C=C/C(=O)/C=C(O)/C=C/c3cccc4[nH]cc(SC#N)c34)c12 the growth was -55.8% (active).
C=C(C)Cn1c(SCC(=O)c2cccs2)nc2sc3c(c2c1=O)CCCC3 was tested, and the growth was 68.6% (inactive).
For Clc1ccccc1-c1cnn2cc(-c3ccccc3)cnc12, the growth was 90.8% (inactive).
In the case of COc1ccc2c(c1)C(=O)c1c-2c(OCCN(C)C)nc2ccccc12, the growth is reported as 44.8% (inactive).
For COc1cc2c(c(OC)c1OC)-c1ccc(NCc3ccccc3)c(=O)cc1[C@@H](NC(C)=O)CC2, the growth was 17.3% (inactive).
With O=C1NC(=O)c2cc([N+](=O)[O-])ccc21 the growth was 96.1% (inactive).
In the case of CC(=O)c1nn(-c2ccccc2)/c(=N\N=C\c2coc3ccc(F)cc3c2=O)s1, the growth is reported as 115% (inactive).
With COc1ccccc1CNCCCN1C(=O)c2ccc3c4c(ccc(c24)C1=O)C(=O)N(CCCN)C3=O the growth was -88.1% (active).
With CCOC(=O)c1nnn(Cc2cc(=O)oc3ccc(O)cc23)c1C the growth was 108% (inactive).
In the case of CCOC(=O)c1cc(C(=O)c2cc(OC)c(OC)c(OC)c2)n2c1ccc1c3cccnc3ccc12, the growth is reported as 61.5% (inactive).
O=C(Cc1ccccc1)Nc1nc(O)c(/C=C2\C(=O)C=Cc3ccccc32)s1 was tested, and the growth was 95.9% (inactive).
In the case of CCN1C(=O)N(CC)C2SC(N/N=C/c3ccccc3)=NC21 (configuration not stated), the growth is reported as 34.4% (inactive).
For O=C1/C(=C/c2ccc(Cl)cc2)N=C(c2ccccc2)N1CCc1cccs1, the growth was 72.4% (inactive).
